Compound activity: PubChem, University of Kansas High Throughput Screening Laboratory
Pf apPOL inh – Pf-apPOL inhibitors, biochemical, fluorescence; Plasmodium falciparum apicoplast DNA polymerase (apPOL); Recombinant Pf-apPOL, molecular beacon fluorescence, 1.5 h; inhibition, % at 10 µM; actives 0.25% (n = 210,000)
mHTT CaM bind – mutant huntingtin-calmodulin interaction inhibitors – biochemical, AlphaScreen, primary screen. P42858. AlphaScreen His-mHTT/GST-CaM binding, luminescence. inhibition, % at 15 µM. actives 3.6% (n = 190,000);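 further: 0% = both proteins with DMSO and 100% = one protein alone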
* marks the source's active call; other numbers are inactive results; . = not tested or not shown. Most compounds without a hit are left out; they make up all but 3.5% or so of the library. No stated cut-off is given here; in the data, active means inhibition above about 50%; inactive means the rest.

SMILES | Pf apPOL inh | mHTT CaM bind
Cc1[nH]c2ccccc2c1C(Nc1ccccc1F)c1ccccn1 (stereo unspecified) | -13 | 24
COc1ccc(C(=O)NC(Nc2ccc(Br)cc2)C(Cl)(Cl)Cl)cc1 (stereo unspecified) | 7 | 3
O=C(c1ccc(F)cc1)N1CCC(CCNS(=O)(=O)c2ccccc2F)CC1 | 0 | 27
COc1cccc(CNC(=O)N2CCC(N3CCN(Cc4ccc(C)cc4)C3=O)CC2)c1 | -2 | 14
CCc1c(C)c(C#N)c2nc3ccccc3n2c1NCCCN1CCOCC1 | 83* | -2
COc1cc(OC)cc(C(=O)N2CCc3c(c(C(=O)NCc4ccccc4)nn3C)C2)c1 | -3 | 75*
Cc1cc(NS(=O)(=O)c2ccc(N/C=C/C(=O)c3cccs3)cc2)nc(C)n1 | -14 | 30
COc1cc(O)c(C(CCN2CCOCC2)c2ccc(N(C)C)cc2)c(OC)c1 (stereo unspecified) | -7 | 58*
O=C1N=C(N2CCOCC2)S/C1=C\C1=Cc2ccccc2OC1 | . | 45
Cc1cccc(-n2nc3c(c2NC(=O)c2ccc(Br)o2)CSC3)c1 | -10 | 64*
CCCn1ncc(N2CCC(C(=O)N3CCN(C)CC3)CC2)cc1=O | -5 | -11
O=C1S/C(=C\c2ccccc2Cl)C(=O)N1c1ccc(O)cc1 | -5 | 74*
Cc1cc(O)c2c(c1)OC(=Cc1ccccc1F)C2=O | 7 | 42
CC1CC(Nc2ccccc2)c2ccccc2N1C(=O)c1cccs1 (stereo unspecified) | -8 | 46
O=C(Nc1cccc2c1C(=O)NC2=O)c1ccc(Cl)s1 | 1 | 100*
COc1cc(Cl)c(C)cc1NC(=O)C1CCN(c2nccc(C)n2)CC1 | -1 | -5
COc1cc(OC)c(OC)cc1CNc1sc2c(c1C(=O)Nc1ccccc1OC)CCC2 | -15 | 53*
CCOc1ccccc1NC(=O)c1ccc(F)c(S(=O)(=O)NCc2ccc(C)cc2)c1 | 0 | 6
CC1CCN(S(=O)(=O)N2CCCC(C(=O)NC3CCCCC3C)C2)CC1 (stereo unspecified) | -14 | -10
Cc1ccc2n1CCN(C(=O)Nc1ccc(F)c(Cl)c1)C2C(C)C (stereo unspecified) | -8 | 62*
Cc1cc(C)cc(OCCNC(=O)COc2ccc3c(c2)OCO3)c1 | 2 | 30
C=CCN1C(=O)C(O)=C(C(C)=O)C1c1ccc(Br)cc1 (stereo unspecified) | -3 | 0
COc1ccc(CN2COc3ccc4c(c3C2)OC(=Cc2cccc(OC)c2OC)C4=O)cc1OC | -6 | -3
CCOc1cc(C(=O)Nc2c(C)cc(C)cc2Cl)cc(OCC)c1OCC | -12 | 0
Cc1cc(C)cc(N=C2NC(=O)/C(=C/c3ccccc3)S2)c1 | 1 | 7
SMILES | Pf apPOL inh | mHTT CaM bind
COc1ccccc1N1CCN(C2CCN(C3CC4CCC3C4)CC2)CC1 (stereo unspecified) | -2 | -5
COc1cccc(C2=NOC(C(=O)N3CCN(c4ccccc4)CC3)C2)c1 (stereo unspecified) | -1 | -5
CC(C)(C)c1csc(NC(=O)c2ccc(N3CCOCC3)c([N+](=O)[O-])c2)n1 | 2 | 55*
CCOc1ccc(/C=C2\SC(=NS(=O)(=O)c3ccc(C)cc3)NC2=O)cc1 | -3 | 51*
CCOc1cc(/C=C2/C(=O)ON=C2C)ccc1OCc1cccc(F)c1 | 2 | 93*
O=C(O)C1C2CC3C1C(=O)Oc1ccccc1C1c4sc(=O)[nH]c4SC2C13 (stereo unspecified) | 2 | -3
COc1cccc(C2CC(c3cccc(C)c3)=NN2C(=O)CN2CCCCC2)c1 (stereo unspecified) | -4 | 55*
COCCN1C(=O)c2ccccc2C(C(=O)N(C)C2CCCCC2)C1c1ccc(F)cc1 (stereo unspecified) | 1 | 5
CS(=O)(=NC(=O)Nc1ccccc1)c1cccs1 (stereo unspecified) | -3 | .
Cc1cc(O)cc2c1C(=O)C(=Cc1ccccc1)O2 | -12 | 0
COc1ccc(-c2cc3ccc(OC(=O)C(C)C)cc3oc2=O)c(OC)c1 | -1 | 78*
COc1ccc(/C=C(\C#N)c2nn(CCO)c(N)c2C#N)c(OC)c1 | -1 | -1
Cc1ccc(CNC(=O)CC2CCN(C(=O)c3ccccc3)CC2)cc1 | -4 | -9
